The nature of assay [1]: liver-stage malaria parasite growth inhibition, primary screen, cell-based, HepG2, luciferase luminescence, HepG2 viability (AID 624349).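 Also: 100% = mean of DMSO negative control wells on the same plate.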 The settings on record: P. berghei liver stage in HepG2, luciferase luminescence, concentration not given here; parasite load remaining: stronger effect = lower value; viability: measured here: HepG2 viability without parasites.
Assay [2] in a line: differential killing of epithelial or mesenchymal cells, primary screen, imaging, PC-3E GFP, TEM4-18 mCherry, co-culture (AID 1345086;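 active = compounds killing one labelled cell type while sparing the other, by normalised counts and ratio limits, not self-fluorescent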;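 as to all read-outs here: cells exposed to compound for 72 h before imaging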;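 as to red/green cell ratio (normalised): normalised mesenchymal count divided by normalised epithelial count so high means epithelial killing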). The settings on record: imaging cell counts, at 1 µM; for red/green cell ratio (normalised): actives lie on both sides, counts scaled to control wells, 1 = unselective.
Assay [3] in a line: sensitizers of A549 cells to miR-34 induction, primary screen, imaging, A549 dox-inducible miR-34, nuclei and caspase counts (AID 1347080;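 active = compounds whose cell count with miR-34 switched on is under 0.7 times the count with it off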). The settings on record: A549 miR-34 inducible, Hoechst nuclei count, 48 h.
The nature of assay [4]: hESC survival regulators, cell-based (AID 493140; call rule not given here;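 also: cells exposed to compounds for four days before counting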). The settings on record: human embryonic stem cell survival screen; stronger effect = higher value.
Setting [5] is: measured here: epithelial PC-3E GFP cell survival.
Where [6] appears, read: measured here: mesenchymal TEM4-18 mCherry cell survival.
Setting [7] is: stronger effect = lower value, cell number ratio, induced over uninduced.
Where [8] appears, read: measured here: relative caspase fold change +Dox/-Dox.
Where [9] appears, read: measured here: total cells with miR-34 induction, stronger effect = lower value.
[10] abbreviates: measured here: total cells without miR-34 induction.

Several values for one entry are separate records, joined by “and”; a condition that tells them apart may be missing. Equal entries are not always repeated. Activity calls are given as the source filed them. Rule as the data show it, unless noted: active = parasite load remaining mostly below about 12% (no sharp cut-off); inactive = mostly above about 10%. Square brackets hold non-standard residues; d marks the D form. Peptide text beside a SMILES is read from it. Orn = NCCC[CH](N)C(=O)O

On to `CNCC[C@@H](Oc1ccccc1)c1ccccc1`, for which the parasite load remaining in assay [1] is 48% (inactive). Moreover, the viability (commonly a read-out of living cells in per cent, often relative to untreated cells) in assay [1] came out at 116%. Further, in assay [2], the red/green cell ratio (normalised) was 1.13 (inactive). Also, the normalised cell number was found to be 1.27 in assay [2] (setting [5]) and 1.44 in assay [2] (setting [6]). For the same compound, the fold change is 0.971 (inactive) in assay [3] (setting [7]) and 1.23 in assay [3] (setting [8]). For the same compound, the cell count in assay [3] (setting [9]) was 10900; in assay [3] (setting [10]), 11200.
In the case of `COCC1=C(C(=O)OC(C)OC(=O)OC(C)C)N2C(=O)[C@@H](NC(=O)/C(=N/OC)c3csc(N)n3)[C@H]2SC1` (some centres not stated), the parasite load remaining in assay [1] was 42.3% (inactive). Besides, the viability in assay [1] came to 194%. Besides, the red/green cell ratio (normalised) in assay [2] is 1.05 (inactive). Besides, the figures for the normalised cell number in assay [2] (setting [5]) and in assay [2] (setting [6]) were 0.94 and 0.99, respectively. Moreover, the figures for the fold change in assay [3] (setting [7]) and in assay [3] (setting [8]) were 0.924 (inactive) and 3.66, respectively. In addition, the cell count in assay [3] (setting [9]) was determined as 12100; in assay [3] (setting [10]), 13100.
Turning to `CC(=O)c1cc2ccccc2oc1=O`, the survival in assay [4] is 6.92 (inactive). Also, the parasite load remaining in assay [1] is 80.8% (inactive). Moreover, in assay [1], the viability amounted to 96.7%. In assay [2], the red/green cell ratio (normalised) is 0.84 (inactive). Moreover, the normalised cell number in assay [2] (setting [5]) stood at 1.16; in assay [2] (setting [6]), 0.98. The fold change is 0.915 (inactive) in assay [3] (setting [7]) and 1.42 in assay [3] (setting [8]). Besides, the figures for the cell count in assay [3] (setting [9]) and in assay [3] (setting [10]) were 8970 and 9810, respectively.
On to `CCCCCCCCCCCCCCCC(=O)O[C@@H]1[C@@H](O)[C@@H](O)C([C@H](NC(=O)[C@@H]2C[C@@H](CCC)CN2C)[C@H](C)Cl)O[C@@H]1SC` (some centres not stated), for which, in assay [1], the parasite load remaining is 57.3% (inactive). Further, the viability in assay [1] turned out to be 113%. Also, the red/green cell ratio (normalised) in assay [2] is 0.93 (inactive). In addition, the values for the normalised cell number in assay [2] (setting [5]) and in assay [2] (setting [6]) were 1.03 and 0.95, respectively. The values for the fold change in assay [3] (setting [7]) and in assay [3] (setting [8]) were 0.819 (inactive) and 4.42, respectively. Also, the values for the cell count in assay [3] (setting [9]) and in assay [3] (setting [10]) were 10800 and 13200, respectively.
On to `CC(C)CC1NC(=O)C(CCCN)NC(=O)C(C(C)C)NC(=O)C(Cc2ccc(O)cc2)NC(=O)C(CCC(=O)O)NC(=O)C(CC(=O)O)NC(=O)C(Cc2ccccc2)NC(=O)C(Cc2ccccc2)NC(=O)C2CCCN2C(=O)C(Cc2ccccc2)NC1=O` (configuration not stated) (cyclo(DEYV[Orn]LFPFF); configuration not given here), for which the parasite load remaining in assay [1] was 7.69% (inactive) and 0.08% (inactive). For the same compound, the viability in assay [1] is 49.2% and 36.8%. Further, the red/green cell ratio (normalised) in assay [2] is 0.75 (inactive). Further, the normalised cell number in assay [2] (setting [5]) was 0.47; in assay [2] (setting [6]), 0.35. Further, the fold change is 1.12 (inactive) in assay [3] (setting [7]) and 0.824 in assay [3] (setting [8]). The cell count in assay [3] (setting [9]) was 1510; in assay [3] (setting [10]), 1350.
As to `CO/N=C(/C(=O)NC1C(=O)N2C(C(=O)OC(C)OC(C)=O)=C(COC(N)=O)CSC12)c1ccco1` (configuration not stated), in assay [1], the parasite load remaining is 60.6% (inactive). Besides, the viability in assay [1] amounted to 138%. Also, in assay [2], the red/green cell ratio (normalised) was 1.1 (inactive). Besides, the normalised cell number was 0.93 in assay [2] (setting [5]) and 1.02 in assay [2] (setting [6]). Also, the fold change in assay [3] (setting [7]) was 0.889 (inactive); in assay [3] (setting [8]) it was 1.77. In addition, the figures for the cell count in assay [3] (setting [9]) and in assay [3] (setting [10]) were 12300 and 13900, respectively.
Regarding `CCc1cc(Cl)c(OC)c(C(=O)NCC2CCCN2CC)c1O` (configuration not stated), in assay [4], the survival is 1.5 (inactive). In addition, the red/green cell ratio (normalised) in assay [2] is 0.67 (inactive). For the same compound, the normalised cell number stood at 1.29 in assay [2] (setting [5]) and 0.86 in assay [2] (setting [6]). Also, the fold change in assay [3] (setting [7]) was 0.847 (inactive); in assay [3] (setting [8]), 0.822. Moreover, the cell count in assay [3] (setting [9]) was 7250; in assay [3] (setting [10]), 8550.
As for `CC(=O)OC1CCC2C3CCc4cc(O)ccc4C3CCC12C` (configuration not stated), the parasite load remaining in assay [1] is 37.6% (inactive) and 33.6% (inactive). The viability in assay [1] was 66.8% and 98%. Besides, the red/green cell ratio (normalised) in assay [2] is 0.88 (inactive). The normalised cell number in assay [2] (setting [5]) turned out to be 1.2; in assay [2] (setting [6]), 1.05. Also, the values for the fold change in assay [3] (setting [7]) and in assay [3] (setting [8]) were 0.907 (inactive) and 3.29, respectively. The cell count in assay [3] (setting [9]) was 8630; in assay [3] (setting [10]), 9520.

For the origin of these results see PubChem BioAssay.
